In PubChem BioAssay (EPA / NIEHS) one finds outcome and AC50 data, which are given here for ten compounds.

Several values for one entry are separate records, joined by “and”; a condition that tells them apart may be missing. Equal values may be shown once. Records with an inconclusive call do not appear. Activity calls are given as the source filed them. How the source made its calls: active means hit-call score of the fitted dose curve at least 0.9, where 1 is the maximum; inconclusive means response in the unintended direction; inactive means score below 0.9.

human Tyrosine Protein Kinase Receptor Tie-2 (Tie2), TEK (gene 7010), sequence (Q02763 whole entry, looked up): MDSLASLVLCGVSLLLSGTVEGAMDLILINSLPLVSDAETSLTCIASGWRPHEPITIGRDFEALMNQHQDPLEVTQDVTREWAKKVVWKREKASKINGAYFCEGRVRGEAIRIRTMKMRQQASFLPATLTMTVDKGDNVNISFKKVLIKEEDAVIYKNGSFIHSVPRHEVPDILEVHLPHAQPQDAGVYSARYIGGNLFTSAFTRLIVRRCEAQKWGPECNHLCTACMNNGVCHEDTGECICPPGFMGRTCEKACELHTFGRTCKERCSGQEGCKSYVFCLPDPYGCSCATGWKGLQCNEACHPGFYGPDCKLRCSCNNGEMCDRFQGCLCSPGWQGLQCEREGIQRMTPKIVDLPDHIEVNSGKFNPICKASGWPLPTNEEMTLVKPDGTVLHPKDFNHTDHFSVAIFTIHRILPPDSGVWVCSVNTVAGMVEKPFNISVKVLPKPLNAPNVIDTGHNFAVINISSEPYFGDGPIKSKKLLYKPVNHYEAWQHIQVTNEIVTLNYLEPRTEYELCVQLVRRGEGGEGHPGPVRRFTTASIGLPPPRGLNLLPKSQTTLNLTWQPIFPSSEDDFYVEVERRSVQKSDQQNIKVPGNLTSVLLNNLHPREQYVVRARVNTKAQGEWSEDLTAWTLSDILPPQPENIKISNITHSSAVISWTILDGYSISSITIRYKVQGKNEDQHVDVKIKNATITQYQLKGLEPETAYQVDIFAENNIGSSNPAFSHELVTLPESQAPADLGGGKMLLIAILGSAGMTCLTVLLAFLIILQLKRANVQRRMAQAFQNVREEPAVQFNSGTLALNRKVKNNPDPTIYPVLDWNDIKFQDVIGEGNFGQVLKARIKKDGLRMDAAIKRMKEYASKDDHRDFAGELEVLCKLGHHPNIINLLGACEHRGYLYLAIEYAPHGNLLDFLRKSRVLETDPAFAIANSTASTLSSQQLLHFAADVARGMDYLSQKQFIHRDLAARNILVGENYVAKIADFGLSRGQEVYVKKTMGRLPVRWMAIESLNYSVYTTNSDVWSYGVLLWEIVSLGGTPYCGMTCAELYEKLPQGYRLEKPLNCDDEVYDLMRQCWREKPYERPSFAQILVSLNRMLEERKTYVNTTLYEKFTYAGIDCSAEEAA

In this assay the target is human Tyrosine Protein Kinase Receptor Tie-2 (Tie2), TEK (gene 7010) (UniProt Q02763). As to the kind of experiment: NVS_ENZ_hTie2: NovaScreen (NVS) Enzymatic Assay for human Tyrosine Protein Kinase Receptor Tie-2 (Tie2) (AID 2283225). The protocol:
NVS_ENZ_hTie2 is a biochemical, single-readout assay that uses extracted gene-proteins in a cell-free assay. Measurements were taken 1 hour after chemical dosing in a 384-well plate.NVS_ENZ_hTie2 is one of one assay component(s) measured or calculated from the NVS_ENZ_hTie2 assay. It is designed to make measurements of enzyme activity, a form of enzyme reporter, as detected with fluorescence intensity signals by Fluorescence and electrophoretic mobility shift technology.Data from the assay component NVS_ENZ_hTie2 was analyzed into 1 assay endpoint. This assay endpoint, NVS_ENZ_hTie2, was analyzed in the positive analysis fitting direction relative to DMSO as the negative control and baseline of activity. Using a type of enzyme reporter, loss-of-signal activity can be used to understand changes in the enzymatic activity as they relate to the gene TEK. Furthermore, this assay endpoint can be referred to as a primary readout, because this assay has produced multiple assay endpoints where this one serves a enzymatic activity function. To generalize the intended target to other relatable targets, this assay endpoint is annotated to the kinase intended target family, where the subfamily is receptor tyrosine kinase.
Binding assays used specific radioligands (tritiated, iodinated) with non-radioactive competitive displacement ligands in agonist or antagonist protocols (as indicated) and various reference compounds and inhibitors to titrate specific binding to receptors and transporters. Most enzyme assays (CYPs, kinases, phosphatases, proteases, HDACs) used recombinant protein and specific substrates (fluorescence mostly, some colorimetric and radioactive) and inhibitors, followed by a biochemical separation of substrate and product. All assays for the biochemical HTS were initially run in duplicate at a single concentration (10 uM for CYP450 assays and 25 uM for all others). Assay-chemical combinations meeting a pre-defined threshold (e.g., 30% inhibition and other criteria defined below) were then run in singleton concentration-response format with maximum concentration of 20 uM for CYPs and 50 uM for all others. Each assay was run with positive and negative controls, and concurrent controls on every plate. The follow-up (secondary) screen tested active chemical-pairs in concentration series, as well as a few additional assays not tested in the primary screen, some selected negative inactives, and several cases re-run in the concentration series for confirmatory purposes.
`OCCOc1ccccc1`: the result was inactive.
Consider `CC[C@H](C)[C@H]1O[C@]2(C=C[C@@H]1C)C[C@@H]1C[C@@H](C/C=C(\C)[C@@H](O[C@H]3C[C@H](OC)[C@@H](O[C@H]4C[C@H](OC)[C@@H](O)[C@H](C)O4)[C@H](C)O3)[C@@H](C)/C=C/C=C3\CO[C@@H]4[C@H](O)C(C)=C[C@@H](C(=O)O1)[C@]34O)O2` (tested in a mixture with another compound), for which the AC50 is 36.1 µM (active).
With `CC(C)OC(=O)Nc1cccc(Cl)c1`, the compound was called inactive.
`O=C(O)C(F)(F)C(F)(F)C(F)(F)C(F)(F)C(F)(F)C(F)(F)C(F)(F)F`: the AC50 was 13.7 µM (active).
In the case of `CC(C)(C)C(O)C(Oc1ccc(Cl)cc1)n1cncn1` (stereo not given), the compound was called inactive.
Same read-out and setting: the value for `CNC(=O)CSP(=S)(OC)OC` was “inactive”.
With `O=S(=O)(O)C(F)(F)C(F)(F)C(F)(F)C(F)(F)C(F)(F)C(F)(F)C(F)(F)C(F)(F)F`, the AC50 is 8.09 µM (active) and 6.38 µM (active) and 5.3 µM (active).
On to `Oc1cc(Cl)ccc1Oc1ccc(Cl)cc1Cl`, for which the compound was called inactive.
Regarding `O=C(NC(=O)c1c(F)cccc1F)Nc1ccc(OC(F)(F)C(F)OC(F)(F)F)c(Cl)c1` (stereo not given), the result was inactive.
Same read-out and setting: the value for `Cc1cc(C)nc(NC(=O)NS(=O)(=O)c2ccccc2C(=O)OC2COC2)n1` was “inactive”.
